Screening results: PubChem BioAssay, several laboratories
In the library only some 1.4% were active in any assay of this set; here they are far more common.
CRFR2-BP ag – agonists of CRF-BP/CRF-R2 complex, primary screen, cell-based, HEK293, calcium dye fluorescence, uHTS; CRF-binding protein / CRF receptor 2 complex (human); calcium dye fluorescence (FLIPR); percent of saturating CRF peptide response; activation, % at 13.2 µM; 350,000 compounds, 0.46% hits; AID 588473, 2011;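 active = activation of at least 50%, plus an integration ratio under a set limit after plate pattern correction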;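 also: plate controls were neutral control wells without compound for no effect and CRF at EC100 for full effect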
TPT1 inh – Candida albicans TPT1 enzyme inhibitors, primary screen, biochemical, fluorescence polarization; recombinant caTPT1, FP RNA substrate dephosphorylation; inhibition, % at 5 µM; 300,000 compounds, 0.81% hits; AID 1962, 2009;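 active = inhibition above the mean of all tested compounds plus 3 SD, set per screening campaign, cut at about 24% in these data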;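 also: plate controls were DMSO alone for no effect and ferristatin control at 100 nM for full effect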
IDE act – human IDE activators in live cells, primary screen, fluorescence polarization, HEK cells, FAbeta-B substrate; Insulin-degrading enzyme (Homo sapiens), P14735; FAbeta-B cleavage; 0% vehicle, 100% cell-free pure enzyme wells; activation, % at 5.96 µM; 340,000 compounds, 0.073% hits; AID 493087, 2011;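 active = activation above the mean of all tested compounds plus 3 SD, set per screening campaign, cut at about 17% in these data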
Target sequence (P14735 whole entry, looked up): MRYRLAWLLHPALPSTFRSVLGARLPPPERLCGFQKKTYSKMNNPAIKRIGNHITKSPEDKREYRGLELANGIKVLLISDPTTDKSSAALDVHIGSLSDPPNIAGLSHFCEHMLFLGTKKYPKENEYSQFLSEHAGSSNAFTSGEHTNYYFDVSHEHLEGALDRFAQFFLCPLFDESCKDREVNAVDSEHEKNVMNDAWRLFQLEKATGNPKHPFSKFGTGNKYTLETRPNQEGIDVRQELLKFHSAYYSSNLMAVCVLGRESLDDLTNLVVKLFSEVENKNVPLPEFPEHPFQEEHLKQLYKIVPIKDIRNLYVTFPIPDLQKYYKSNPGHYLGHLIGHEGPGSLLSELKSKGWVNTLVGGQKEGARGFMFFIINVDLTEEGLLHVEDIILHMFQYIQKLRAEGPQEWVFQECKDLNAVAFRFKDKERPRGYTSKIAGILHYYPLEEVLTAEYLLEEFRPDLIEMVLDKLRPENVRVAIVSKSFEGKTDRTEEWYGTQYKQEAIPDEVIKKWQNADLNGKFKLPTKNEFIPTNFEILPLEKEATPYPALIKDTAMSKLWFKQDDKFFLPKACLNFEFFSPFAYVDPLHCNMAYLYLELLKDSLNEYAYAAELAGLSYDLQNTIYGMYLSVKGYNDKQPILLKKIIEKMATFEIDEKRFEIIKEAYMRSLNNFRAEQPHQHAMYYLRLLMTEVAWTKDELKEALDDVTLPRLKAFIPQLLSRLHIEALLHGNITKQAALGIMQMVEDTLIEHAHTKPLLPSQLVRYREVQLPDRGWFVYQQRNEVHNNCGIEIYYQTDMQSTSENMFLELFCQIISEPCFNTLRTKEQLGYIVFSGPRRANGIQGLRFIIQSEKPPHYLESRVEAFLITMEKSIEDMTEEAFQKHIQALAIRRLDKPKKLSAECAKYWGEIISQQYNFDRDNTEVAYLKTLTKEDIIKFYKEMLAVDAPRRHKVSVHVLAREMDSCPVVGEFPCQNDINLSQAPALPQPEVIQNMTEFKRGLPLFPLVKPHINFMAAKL
HNF4A DNA FP – change in binding of human HNF4A to DNA, primary screen, biochemical, fluorescence polarization, FITC-DNA. Hepatocyte nuclear factor 4-alpha (Homo sapiens), P41235. 1 h. activity change, % at 10 µM. 360,000 compounds, 0.3% hits. AID 1224865, 2016; in the data active = activity change above about 30%, passing the limit was not always enough
IDE cell inh – human IDE inhibitors in live cells, primary screen, fluorescence polarization, HEK cells, FAbetaB substrate. inhibition, % at 5.59 µM. 320,000 compounds, 0.41% hits. FAbetaB cleavage;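 active = percent inhibition above the average of all tested compounds plus 3 SD, set per screening campaign, cut at about 16% in these data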;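 also: IDE supplied by intact live HEK cells; FP after avidin binding of uncleaved biotin substrate so inhibition keeps polarization high; 0% = DMSO wells and 100% = 60 µM reference IDE inhibitor Ii1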
caTPT1 confirm – Candida albicans TPT1 inhibitors, confirmation, biochemical, fluorescence polarization, triplicate | shares compounds with TPT1 inh | recombinant caTPT1, RNase T1 coupled | inhibition, % at 5 µM | 2,400 compounds, 74% hits;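 active = inhibition above the primary screen limit, the mean inhibition of all tested compounds plus 3 SD, cut at about 25% in these data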
RNase T1 inh – RNase T1 inhibitors, counter-screen for TPT1 inhibitor project, biochemical, fluorescence polarization. shares compounds with TPT1 inh. RNase T1 cleavage, 1536-well. inhibition, % at 5 µM. 2,400 compounds, 83% hits;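 active = inhibition above the solvent-only control well mean plus 3 SD, limit set per screening run, cut at about 23% in these data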;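 also: plate controls were DMSO wells with enzyme for no effect and wells without RNase T1 for full effect; inhibitors block cleavage so intact labeled substrate keeps polarization high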
IDE cell inh cf – human IDE inhibitors in live cells, confirmation, fluorescence polarization, HEK cells, FAbetaB substrate | FAbetaB cleavage | inhibition, % at 5.59 µM | AID 435028, 2010 | 1,200 compounds, 51% hits | shares compounds with IDE cell inh;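 active = mean inhibition across triplicate wells above the cutoff set by the earlier primary insulin-degrading enzyme screen, cut at about 16% in these data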;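 also: 0% = DMSO wells and 100% = 60 µM reference IDE inhibitor Ii1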
HEK293 tox – cytotoxicity in HEK cells, cytotoxicity control for IDE inhibitor project, cell-based, luminescence. shares compounds with IDE cell inh. HEK293 cytotoxicity, ATP luminescence. inhibition, % at 5.59 µM. 1,200 compounds, 28% hits. AID 449730, 2010; in the data active = inhibition above about 22%;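 also: 0% = vehicle wells and 100% = reference cytotoxic drug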
* = called active by the depositor; / = not tested or not shown; + = active, no number.

SMILES | CRFR2-BP ag | TPT1 inh | IDE act | HNF4A DNA FP | IDE cell inh | caTPT1 confirm | RNase T1 inh | IDE cell inh cf | HEK293 tox
CC(=Nc1cccc(O)c1)c1sc2ccccc2c1O | 6.9 | 66.1* | -20.0 | -5.0 | 27.2* | 94.4* | 104.8* | 64.8* | 9.6
c1ccc(-c2csc3ncnc(N4CCN(Cc5ccc6c(c5)OCO6)CC4)c23)cc1 | 0.4 | -0.2 | -0.7 | 4.6 | -3.0 | / | / | / | /
OCC[n+]1ccc(/C=C/c2c[nH]c3ccccc23)cc1 | 118.9* | 57.2* | -28.6 | 103.3 | 24.4* | 59.3* | 64.7* | 39.2* | 56.8*
CN1C2CCC1/C(=C/c1cccn1C)C(=O)/C2=C\c1cccn1C | 237.3* | 121.4* | -43.4 | 138.1 | 43.9* | 123.3* | 117.1* | 71.6* | 18.8
CCCSc1nnc(NC(=O)CSc2sc3c(O)cc(=O)[nH]c3c2C#N)s1 | 3.2 | 17.7 | -0.8 | 1.6 | 1.4 | / | / | / | /
C=CCn1cc(/C=C/c2cc[n+](C)cc2)c2ccccc21 | 77.1* | 46.0* | -17.5 | 86.2 | 21.8* | 55.5* | 59.2* | 66.7* | 84.7*
COc1cc(/C=C/C(=O)c2ccc3c(c2)OCO3)cc(Cl)c1O | 134.7* | 81.6* | -203.2 | 11.5 | 160.4* | 94.3* | 96.1* | 88.0* | 12.5
O=C(O)c1ccccc1N/N=C/c1c(Sc2nnnn2-c2ccccc2)nc2ccccn2c1=O | 32.3 | 67.7* | -136.9 | 95.8* | 69.3* | 18.6 | 31.0* | 43.4* | 7.1
CCc1ccc(-c2nc(SCC(=O)c3c(N)n(C4CC4)c(=O)[nH]c3=O)n[nH]2)cc1 | -0.9 | / | -2.3 | 0.6 | 0.8 | / | / | / | /
c1ccc(C2=NN(c3ccccc3)CC2)cc1 | -1.1 | 2.1 | 5.7 | -0.5 | -1.6 | / | / | / | /
CC(=O)c1sc(N/N=C\c2ccc(Br)cc2)nc1C | 11.3 | 71.1* | -54.3 | 37.6* | 36.8* | 82.0* | 88.1* | 75.8* | 8.7
C=CCn1c(C)c(/C=C/c2cc[n+](C)cc2)c2ccccc21 | 36.3 | 118.8* | -48.3 | 181.1 | 87.0* | 127.2* | 122.0* | 97.3* | 78.1*
CCOc1cc(N(CC)CC)ccc1/C=C(/C#N)c1nc2ccccc2[nH]1 | 96.6* | + | -115.2 | 70.2 | 107.7* | 183.5* | 165.7* | 143.6* | 28.9*
O=C1c2cccc3c(N4CCCCC4)ccc(c23)C(=O)N1c1ccc(O)cc1 | 223.7* | 72.5* | -170.6 | -103.6 | 75.0* | 60.7* | 61.4* | 71.7* | 13.6
COc1ccc(NC(=O)Cn2nnc(-c3ccccc3NC(=O)C3CC3)n2)cc1 | -1.3 | -3.8 | 3.2 | -0.3 | 2.9 | / | / | / | /
CCCn1cc(CN2CCc3ccc(NC(=O)C4CCCO4)cc3C2)c(C)n1 (configuration not stated) | -0.6 | -0.1 | 3.0 | -8.0 | -3.7 | / | / | / | /
O=C(/C=C\Nc1ccc2c(c1)OCO2)c1cccs1 | 2.4 | 9.9 | -4.0 | 6.1 | 5.6 | / | / | / | /
CS(=O)(=O)Cc1ccc(C(=O)NC2CCSc3ccccc32)cc1 (configuration not stated) | -0.9 | 1.3 | -0.1 | 1.2 | -13.5 | / | / | / | /
C=CCN1C(=O)/C(=C/c2ccc(O)c(OC)c2)S/C1=N/c1nccs1 | 45.0 | 67.9* | -142.4 | 95.2* | 153.8* | 74.3* | 77.0* | 25.9* | 16.1
